The record followed here is PubChem BioAssay (Tox21).

Test [1] is described as follows: A CellTox Green Cytotoxicity Assay to monitor cytotoxicity in HepG2 cells - 8 hour (AID 1224890). Further: nearly all actives have a fitted effect of over 45% in size. Further: potency means the concentration at half of the fitted maximal effect. An outline of the steps: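 Continuous culture of HepG2 cells with a membrane-impermeant DNA dye; rising fluorescence marks dead cells. Compound exposure lasted up to 40 h at 37 C, with reads every 8 h from 0 h.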
The nature of test [2]: qHTS assay to identify small molecule antagonists of the estrogen receptor alpha (ER-alpha) signaling pathway using the BG1 cell line in the presence of 0.1 nM 17-beta-estradiol - cell viability counter screen (AID 1259241). Further: nearly all actives have a fitted effect of over 40% in size. Further: potency means the concentration at half of the fitted maximal effect. An outline of the steps:
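In this screen, hormone-deprived VM7Luc4E2 cells were seeded at 4,000 per well, dosed with compound and 0.1 nM estradiol final, and incubated 22 hr at 37C and 5% CO2; fluorogenic live-cell protease signal reported viability.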
In general terms: In qHTS, concentration-response curves come from the screen itself.

For test [3], the target named is Androgen receptor (Homo sapiens) (UniProt P10275). The test is described as follows: qHTS assay to identify small molecule antagonists of the androgen receptor (AR) signaling pathway using the MDA cell line in the presence of 0.5 nM R1881 (AID 1259243). Further: nearly all actives have a fitted effect of over 50% in size. Further: potency means the concentration at half of the fitted maximal effect. An outline of the steps: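 Inhibition of R1881 (0.5 nM final) induced reporter signal was measured in human MDA-kb2 cells; note the MMTV promoter also responds to GR. Exposure lasted 16 hr at 37C.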
Androgen receptor (Homo sapiens), sequence (P10275 whole entry, looked up): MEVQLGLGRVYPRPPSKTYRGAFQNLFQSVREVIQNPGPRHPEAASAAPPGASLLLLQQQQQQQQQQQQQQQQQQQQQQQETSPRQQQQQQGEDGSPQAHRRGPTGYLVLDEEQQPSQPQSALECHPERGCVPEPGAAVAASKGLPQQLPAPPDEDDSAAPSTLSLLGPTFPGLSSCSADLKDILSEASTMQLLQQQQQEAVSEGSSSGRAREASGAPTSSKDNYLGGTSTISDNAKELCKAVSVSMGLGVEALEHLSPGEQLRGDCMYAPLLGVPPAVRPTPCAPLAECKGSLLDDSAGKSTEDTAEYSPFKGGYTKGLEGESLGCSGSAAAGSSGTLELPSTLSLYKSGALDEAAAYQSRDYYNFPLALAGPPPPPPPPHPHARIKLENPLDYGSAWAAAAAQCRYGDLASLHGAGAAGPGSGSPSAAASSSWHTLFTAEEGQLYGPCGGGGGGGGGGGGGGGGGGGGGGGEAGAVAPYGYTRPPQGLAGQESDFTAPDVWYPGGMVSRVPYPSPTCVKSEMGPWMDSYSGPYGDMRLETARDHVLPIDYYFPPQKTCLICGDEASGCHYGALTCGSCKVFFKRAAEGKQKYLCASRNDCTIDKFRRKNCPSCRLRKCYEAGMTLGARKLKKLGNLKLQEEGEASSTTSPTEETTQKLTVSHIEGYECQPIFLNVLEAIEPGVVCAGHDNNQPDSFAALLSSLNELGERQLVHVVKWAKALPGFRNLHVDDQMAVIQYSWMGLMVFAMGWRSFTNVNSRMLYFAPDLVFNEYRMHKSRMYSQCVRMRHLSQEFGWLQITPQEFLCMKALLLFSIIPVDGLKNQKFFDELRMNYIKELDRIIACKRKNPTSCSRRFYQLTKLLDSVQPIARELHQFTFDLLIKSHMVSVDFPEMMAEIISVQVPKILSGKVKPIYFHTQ

Test [4] deals with Estrogen receptor (Homo sapiens) (UniProt P03372). The test is described as follows: qHTS assay to identify small molecule antagonists of the estrogen receptor alpha (ER-alpha) signaling pathway using the BG1 cell line in the presence of 0.1 nM 17-beta-estradiol (AID 1259244). Further: nearly all actives have a fitted effect of over 50% in size. Further: potency means the concentration at half of the fitted maximal effect. An outline of the steps: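 Quantitative high-throughput screen in VM7Luc4E2 cells: compound plus 0.1 nM E2 (final), 22 h, 37C, 5% CO2; ONE-Glo added, 30 min room temperature, luminescence measured.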
Estrogen receptor (Homo sapiens), sequence (P03372 whole entry, looked up): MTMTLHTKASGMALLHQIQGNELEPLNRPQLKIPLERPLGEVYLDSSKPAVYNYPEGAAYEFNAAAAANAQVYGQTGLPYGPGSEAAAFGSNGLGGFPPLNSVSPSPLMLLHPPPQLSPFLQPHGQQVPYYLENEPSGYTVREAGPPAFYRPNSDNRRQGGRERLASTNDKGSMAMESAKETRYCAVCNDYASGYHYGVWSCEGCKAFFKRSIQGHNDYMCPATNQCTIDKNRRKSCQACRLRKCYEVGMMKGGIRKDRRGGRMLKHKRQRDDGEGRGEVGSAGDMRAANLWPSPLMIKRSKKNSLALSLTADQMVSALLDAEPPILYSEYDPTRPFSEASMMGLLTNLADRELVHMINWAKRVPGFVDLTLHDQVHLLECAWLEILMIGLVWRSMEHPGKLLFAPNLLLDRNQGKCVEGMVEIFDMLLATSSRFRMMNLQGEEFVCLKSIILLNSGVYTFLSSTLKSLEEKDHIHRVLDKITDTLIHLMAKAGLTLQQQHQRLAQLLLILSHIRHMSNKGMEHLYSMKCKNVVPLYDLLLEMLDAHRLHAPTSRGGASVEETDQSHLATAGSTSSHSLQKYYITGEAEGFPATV

The nature of test [5]: qHTS assay to identify small molecule phospholipidosis (PLD) inducers (AID 1259344; active means well fitted curve in the direction sought with a large enough effect; an effect the other way counts as inactive or inconclusive). An outline of the steps:
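HepG2 cells on collagen I, attached 4 h at 37 C, were co-treated with compound and LipidTOX Red dye for 24 h at 37 C, then fixed with paraformaldehyde plus Hoechst 33342 and imaged by high-content microscopy for phospholipid accumulation.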

The nature of test [6]: qHTS assay to identify small molecule HDAC inhibitors (AID 1259364). Further: nearly all actives have a fitted effect of over 45% in size. Further: potency means the concentration at half of the fitted maximal effect. On activity change, negative = inhibition: top concentration of the series differs between compounds. An outline of the steps: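 Endogenous HDAC class I/II activity was measured in wild-type HCT-116 cells by HDAC-Glo luminescence after 2 h compound treatment.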
Test [7] is described as follows: qHTS assay to identify small molecule HDAC inhibitors - cell viability counter screen (AID 1259365). Further: series mostly up to about 92 µM; nearly all actives have a fitted effect of over 50% in size. An outline of the steps: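 Measured quantity is CellTiter-Glo luminescence from wild-type HCT-116 cells after compound incubation of 2hr at 37C, 5% CO2; reagent developed 30min at room temperature.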
Test [8] is described as follows: qHTS assay to identify small molecule agonists of the sonic hedgehog signaling (Shh) pathway - cell viability counter screen (AID 1259366). Further: nearly all actives have a fitted effect of over 50% in size. An outline of the steps:
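In quantitative high-throughput format, 3T3 Gli1-Luc cells were exposed to compounds for 24hr and multiplexed for viability using CellTiter-Fluor, incubated 1hr at 37C before the fluorescence read.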

Test [9] can be described thus: qHTS assay to identify small molecule antagonists of the sonic hedgehog signaling (Shh) pathway - cell viability counter screen (AID 1259367). Further: nearly all actives have a fitted effect of over 55% in size. An outline of the steps:
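NIH/3T3-derived Gli1-Luc reporter cells (2,000 per well) rested 4 hr at 37 C, then received DMSO compounds plus conditioned medium. After 23 hr of treatment, CellTiter-Fluor was added for 1 hr at 37C and fluorescence read.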

Test [10] in a line: qHTS assay to identify small molecule antagonists of the androgen receptor (AR) signaling pathway using the MDA cell line in the presence of 0.5 nM R1881 - cell viability counter screen (AID 1259242). Further: nearly all actives have a fitted effect of over 45% in size. An outline of the steps: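 Fluorescence from CellTiter-Fluor, which reports protease activity of live cells, was read 30 min after reagent addition to MDA-kb2 cells that had been incubated 16 hr with compound and 0.5 nM R1881.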

Values without a mark were called inactive. Results filed as inconclusive are left out. Calls of active or inactive are those of the source. Unless noted, the call rests on the fitted dose curve; in most records, active means well fitted curve in the direction sought with a large enough effect in the repeat runs; inconclusive means weak or mixed curves; inactive means no such curve, though single readings can be large; an effect the other way counts as inactive or inconclusive.
On the % scale 0 is the no-effect control and ±100 the full control effect.

As for `CCCC(=O)O[C@]1(C(=O)COC(=O)CC)CC[C@H]2[C@@H]3CCC4=CC(=O)CC[C@]4(C)[C@H]3[C@@H](O)C[C@@]21C`, in test [1], the cytotoxicity increase is -2.4% [at 15.8 µM]. Besides, the activity change, negative = cytotoxicity in test [2] was 7.4% [at 19 µM]; in test [7], -1.94% [at 19 µM]. In addition, the Potency entry in test [3] is “inactive”. Moreover, the activity change, negative = inhibition is 31.4% [at 19 µM] in test [4] and -0.144% [at 19 µM] in test [6]. In addition, the PLD induction in test [5] is -3.36% [at 7.66 µM]. Besides, the viability change, negative = cytotoxic in test [8] is 2.28% [at 19 µM]; in test [9], -1.17% [at 19 µM].

In the case of `CNC(=O)N(c1ccccc1)c1ccccc1`, the Potency entry in [1], in test [2], in test [3], in test [4], in [7] and in test [9] was “inactive” each time.

On to `O=C(CS)OCCOC(=O)CS`, for which the Potency entry in test [1], in test [2], in [10], in test [7] and in [9] was “inactive” in each case. For the same compound, in test [6], the Potency was 8.63 µM (active).

Take `Fc1c(F)c(F)c(Br)c(F)c1F`: the Potency result in [1], in test [2], in test [10], in test [6], in [7] and in test [8] was “inactive” in each case. Moreover, the Potency result in test [9] was “inactive”.

`CCCCC/C(=C\c1ccccc1)CO`: the Potency entry in test [1], in [2], in test [10], in test [7], in test [8] and in test [9] was “inactive” in each case.

Turning to `COc1ccc(CCC(=O)c2c(O)cc(O[C@@H]3O[C@H](CO)[C@@H](O)[C@H](O)[C@H]3O[C@@H]3O[C@@H](C)[C@H](O)[C@@H](O)[C@H]3O)cc2O)cc1O`, the Potency result in test [1], in [2], in [3], in [4], in test [6] and in [7] was “inactive” each time. Also, the Potency result in test [8] and in test [9] was “inactive” in each case.

For the compound `C=CCOC(=O)/C=C\C(=O)OCC=C`, the Potency entry in [1], in test [2], in test [3], in test [4], in [6] and in [7] was “inactive” each time. The Potency entry in [8] and in test [9] was “inactive” throughout.

For `CCNC(=O)N1CCN(CCCC(c2ccc(F)cc2)c2ccc(F)cc2)CC1`, the Potency result in test [1], in test [7] and in [9] was “inactive” throughout. The Potency was 26.6 µM (active) in [2] and 18.8 µM (active) in test [4]. Also, the compound was classed as inactive in [5].

For `C[C@@H]1C[C@H]2[C@@H]3CCC4=CC(=O)C=C[C@]4(C)[C@@]3(F)[C@@H](O)C[C@]2(C)[C@@]1(O)C(=O)CO`, the Potency entry in test [1], in [2], in test [10], in [6], in test [7] and in test [9] was “inactive” throughout.

Take `COc1cc2c(N3CCN(C(=O)Nc4ccc(OC(C)C)cc4)CC3)ncnc2cc1OCCCN1CCCCC1`: the Potency result in test [1], in test [2], in test [4], in test [6] and in test [7] was “inactive” throughout.

For `CC(=O)CC(c1ccc([N+](=O)[O-])cc1)c1c(O)c2ccccc2oc1=O` (stereo not given), the Potency result in test [1], in test [2], in [4], in test [6], in test [7] and in [9] was “inactive” in each case. Also, the call in test [5] was inactive.

Consider `C=CC(C)=CCC=C(C)C`, for which the Potency entry in test [1], in test [2], in test [10], in [7], in [8] and in test [9] was “inactive” in each case.

For `C=CCNc1nc(NCC=C)nc(N2CCN(C(c3ccc(F)cc3)c3ccc(F)cc3)CC2)n1`, the Potency result in test [1], in test [2], in [6], in [7], in test [8] and in [9] was “inactive” throughout. Further, the Potency is 10.6 µM (active) in test [3] and 11.9 µM (active) in [4].

Take `[O]=[Bi]`: the cytotoxicity increase in [1] was 2.13% [at 6.97 µM]. For the same compound, the activity change, negative = cytotoxicity in test [2] was -2.05% [at 8.39 µM]; in test [7] it was -2.43% [at 8.39 µM]. The viability change, negative = cytotoxic in test [10] was 1.95% [at 8.39 µM]; in test [9], -5.4% [at 8.39 µM]. Besides, the activity change, negative = inhibition in [6] was 9.82% [at 8.39 µM].

In the case of `CC(C)(C)CC(C)(C)c1ccc(OCCO)cc1`, the Potency entry in [1] and in [7] was “inactive” in each case. The Potency in [2] was 54.2 µM (active); in [3] it was 6.82 µM (active); in test [4], 10.8 µM (active). In addition, the result in test [5] was inactive.

Take `CCCCN(CCCC)CCCOC(=O)c1ccc(N)cc1`: the Potency entry in [1], in [2], in [10], in test [7] and in test [9] was “inactive” throughout.

With `O=C(c1ccc(O)cc1)c1ccc(Cl)cc1`, the Potency result in [1], in test [2], in test [10], in test [7] and in [9] was “inactive” each time.

In the case of `Cc1cc(O)c(C(C)C)cc1Cl`, the Potency in test [1] was 43.6 µM (active). In addition, the Potency result in test [2], in test [4], in test [6], in [7], in test [8] and in test [9] was “inactive” throughout. Besides, the call in test [5] was inactive.

For the compound `NC(=O)Cn1c(=O)cc(CCN2CCN(c3nccc4sccc34)CC2)c2ccc(F)cc21`, the Potency entry in [1], in test [2], in test [10] and in [7] was “inactive” each time.

For the compound `C[C@@H]1C[C@H]2[C@@H]3CCC4=CC(=O)C=C[C@]4(C)[C@@]3(F)[C@@H](O)C[C@]2(C)[C@H]1C(=O)CO`, the Potency entry in test [1], in test [2], in [10], in [6], in test [7] and in test [9] was “inactive” in each case.

Take `CC1C2CC(CC2C2CCCC(O)C2)C1(C)C` (stereo not given): in test [1], the Potency is 43.6 µM (active). The Potency result in test [2], in test [10], in test [6] and in [9] was “inactive” throughout.

In the case of `CCOC(=O)N1CCC(n2c(=O)[nH]c3cc(Cl)ccc32)CC1`, the Potency entry in test [1], in [2], in test [6], in test [7], in [8] and in [9] was “inactive” throughout. Besides, the Potency in [3] is 21.1 µM (active); in [4], 23.7 µM (active).

For `CC(C)(C)C(=O)O`, the Potency result in test [1], in test [2], in test [10], in [6], in test [7] and in [8] was “inactive” in each case. In addition, the Potency entry in test [9] was “inactive”.

Regarding `CCc1cccc(N(C)C(N)=Nc2cccc3ccccc23)c1`, the Potency result in test [1], in test [2], in test [3], in test [7], in test [8] and in [9] was “inactive” in each case.

As for `Cc1cnc(C)c(C)n1`, the Potency result in test [1], in test [2], in [10], in test [6], in test [7] and in test [8] was “inactive” each time. Further, the Potency result in [9] was “inactive”.

With `C[N+]1(C)CCC(=C(c2ccccc2)c2ccccc2)CC1`, the Potency entry in test [1], in test [2], in test [10], in [6], in test [7] and in test [8] was “inactive” in each case. Moreover, in [9], the Potency entry is “inactive”.

In the case of `CCC(=O)OC/C=C/c1ccccc1`, the Potency entry in test [1], in test [2], in test [4], in test [6], in test [7] and in [8] was “inactive” in each case. Also, the Potency result in [9] was “inactive”.

In the case of `OC(CCCN1CCCCC1)(c1ccccc1)c1ccccc1`, the Potency entry in test [1], in [3], in [4], in test [6], in test [7] and in [9] was “inactive” each time.

In the case of `Cc1cc(C(=C2C=CC(=Nc3ccc(S(=O)(=O)O)cc3S(=O)(=O)O)C=C2)c2ccc(Nc3ccc(S(=O)(=O)O)cc3)cc2)ccc1N`, the Potency entry in [1], in test [4], in test [6], in test [7], in test [8] and in [9] was “inactive” in each case.

On to `CN1CCN(c2c(F)cc3c(=O)c(C(=O)O)cn4c3c2OCN4C)CC1`, for which, in test [1], the cytotoxicity increase is -3.25% [at 15.8 µM]. Moreover, the activity change, negative = cytotoxicity in test [2] is 0.712% [at 19 µM]; in [7], -3.29% [at 19 µM]. Moreover, the activity change, negative = inhibition in test [4] is 2.06% [at 19 µM]. In addition, the viability change, negative = cytotoxic is 2.32% [at 19 µM] in test [8] and -1.18% [at 19 µM] in test [9].

Consider `O=C(CCCN1CCC(O)(c2ccc(Br)cc2)CC1)c1ccc(F)cc1`, for which the Potency entry in [1], in [2], in [4], in [6], in [7] and in [8] was “inactive” throughout. Also, the Potency entry in test [9] is “inactive”.
